GLS inh: blocks human kidney-isoform glutaminase activity; O94925; GLS enzymatic activity, qHTS titration; AID 624170; Potency, µM (highest dose often 45.5 µM), actives largely listed as inhibitors; 0.21% of 410,000 active
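Enzyme dispensed in phosphate buffer (45 mM, pH 8.2, 0.02% Tween-20), compounds pinned in, then 1 mM L-glutamine solution and the glutamate oxidase–HRP–Amplex Red mix added; fluorescence read immediately and again after 30 min at room temperature.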
ALOX12 inh: ALOX12 (human) lipoxygenase inhibition. Potency, µM (doses to about 108 µM), actives largely listed as inhibitors. AID 1671190. purified 12hLO, xylenol orange hydroperoxide absorbance. P18054. 1.1% of 580,000 active
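Purified human 12hLO at 150 nM in 25 mM Hepes, 0.01% Triton X-100, pH 7.0, preincubated 15 min at room temperature with compound. Reaction started with 40 uM arachidonic acid, 30 min at room temperature. Hydroperoxide measured by Fe-xylenol orange, 573/405 nm absorbance ratio.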
GLP-1R agonist: GLP-1 receptor (human) agonism | AID 624172 | P43220 | 0.007% of 380,000 active | Potency, µM (top dose mostly 45.6 µM), usual class: activators | HEK293 GLP-1R CRE-luciferase, luminescence, 4-6 h; cells express a hypersensitive GLP-1R form
Target sequence (P43220 whole entry, looked up): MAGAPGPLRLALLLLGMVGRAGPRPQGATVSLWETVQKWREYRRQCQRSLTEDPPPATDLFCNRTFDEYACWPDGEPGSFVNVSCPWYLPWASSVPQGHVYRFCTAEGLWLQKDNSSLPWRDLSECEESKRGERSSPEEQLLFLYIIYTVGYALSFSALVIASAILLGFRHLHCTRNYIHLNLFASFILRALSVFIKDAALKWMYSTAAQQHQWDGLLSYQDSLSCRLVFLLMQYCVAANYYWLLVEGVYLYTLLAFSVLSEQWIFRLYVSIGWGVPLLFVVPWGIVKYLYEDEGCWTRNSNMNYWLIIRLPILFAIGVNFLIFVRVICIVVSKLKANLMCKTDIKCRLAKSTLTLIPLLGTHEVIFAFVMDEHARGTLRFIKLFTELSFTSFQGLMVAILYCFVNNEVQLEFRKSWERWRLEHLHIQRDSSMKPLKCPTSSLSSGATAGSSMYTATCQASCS
GLP-1R inv ag: inverse agonists of human GLP-1 receptor. P43220. HEK293 GLP-1R CRE-luciferase, luminescence, 24 h; GLP-1R form is constitutively active. Potency, µM (highest dose often 38.3 µM), hits mostly inhibitors. 1.6% of 410,000 active; also: nearly all actives have a fitted effect of over 55% in size
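Readout was luciferase luminescence, measured 12 min after detection reagent at room temperature. Beforehand, GLP-1R reporter HEK293 cells had sat 12 h, then received compounds for 24 hr at 37 deg C.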
PTHR1 ag: agonists of human PTHR1 parathyroid hormone receptor; Q03431; HEK293 GP2 PTHR1 cells, GloSensor cAMP luminescence, 1 h; Potency, µM (highest dose often 115 µM), hits mostly activators; 0.075% of 410,000 active; also: nearly all actives have a fitted effect of over 55% in size
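HEK-293-derived GP2 cells expressing PTHR1 and a GloSensor cAMP reporter, 3,000/well, plated overnight, given luciferin plus IBMX (each 0.5 mM as added) for 1 h at 37 °C, then compound for 1 h at 37 °C. Luminescence was read after 15 min at room temperature.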
GRP78 ERSR act: ER stress response induction in glioma. Potency, µM, usual class: activators. 0.02% of 420,000 active. U87-MG GRP78 promoter luciferase reporter, 16 h; also: series mostly up to about 76 µM; nearly all actives have a fitted effect of over 35% in size
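Stably transfected U87-MG glioma cells carrying a GRP78-based luciferase sensor; 16 h compound incubation. Luminescence end-point read 10 min after Bright-Glo addition at room temperature.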
Large screens that a line does not name were inactive; ! = not active in a repeat. Hits are enriched below; roughly 2.3% of the tested compounds scored in any of these assays. Calls follow the shape of the dose curve; as a rule, active = well fitted curve in the direction sought with a large enough effect; inconclusive = small, poorly fitted or top-dose-only effect, or another doubt; inactive = no such curve, though single readings can be large; an effect the other way counts as inactive or inconclusive.

NNc1ccc(F)cc1F	ALOX12 inh 4.5µM (no result: GLS inh, GLP-1R agonist, GLP-1R inv ag, PTHR1 ag, GRP78 ERSR act)
COC(=O)CCCNC(=O)Cn1ccc2cc(Br)ccc21	none (no result: GLS inh, GLP-1R agonist, GLP-1R inv ag, PTHR1 ag, GRP78 ERSR act)
CC(=O)Nc1ccc(/C=C(/C#N)C(=O)C(C)(C)C)cc1	none (no result: GLS inh, GLP-1R agonist, GLP-1R inv ag, PTHR1 ag, GRP78 ERSR act)
CC(C)Oc1nnc(SCC(=O)NCc2ccccc2)s1	none (no result: GLS inh, GLP-1R agonist, GLP-1R inv ag, PTHR1 ag, GRP78 ERSR act)
CCOc1ccc(C2c3[nH]c4ccccc4c3CCN2C(=O)CSc2ccccc2)cc1 (configuration not stated)	GLP-1R inv ag 5µM (no result: GLP-1R agonist)
Cc1ccc2ccc[n+](Cc3ccccc3)c2c1	none
CC(=O)C1=C(C)N(Cc2ccccc2)C(=O)N[C@@H]1c1cccc(C(F)(F)F)c1	GLP-1R inv ag inconclusive
Cc1ccc(S(=O)(=O)N2CCN(C(=O)CNc3ccc(C)cc3Br)CC2)cc1	none (no result: GLS inh, GLP-1R agonist, GLP-1R inv ag, PTHR1 ag, GRP78 ERSR act)
CCCCS/C(N)=N/N=C/c1cc(C)ccc1O	GLP-1R inv ag 10µM, GRP78 ERSR act inconclusive
S=C(NC1CCCCC1)c1ccccc1	ALOX12 inh 32µM (no result: GLS inh, GLP-1R agonist, GLP-1R inv ag, PTHR1 ag, GRP78 ERSR act)
CC(NC(=O)CSc1ccccc1F)c1nc2ccccc2[nH]1 (configuration not stated)	none (no result: GLS inh, GLP-1R agonist, GLP-1R inv ag, PTHR1 ag, GRP78 ERSR act)
S=C(Nc1ccc(Nc2ccccc2)cc1)NC1CCCCCC1	ALOX12 inh 45µM, GLP-1R inv ag 5µM
COc1ccc(Cc2n[nH]c(=S)n(N)c2=O)cc1	ALOX12 inh 25µM
Cc1ccc2c(c1)[C@H]1[C@H](CO2)[C@H](c2ccccc2)[C@]2(C)C(=O)Nc3ccc(Br)cc3C(=O)N12	ALOX12 inh inconclusive, GLP-1R inv ag 3.2µM
C[N+](C)(C)CCSSCC[N+](C)(C)C	ALOX12 inh 4µM (no result: GLS inh, GLP-1R agonist, GLP-1R inv ag, PTHR1 ag, GRP78 ERSR act)
NC(=S)N/N=C/C1=C(c2ccccc2)C2C=CC1C2 (configuration not stated)	ALOX12 inh 8.9µM (no result: GLS inh, GLP-1R agonist, GLP-1R inv ag, PTHR1 ag, GRP78 ERSR act)
Cc1onc(-c2c(Cl)cccc2Cl)c1C(=O)N[C@@H]1C(=O)N2[C@@H]1SC(C)(C)[C@@H]2C(=O)O	GLS inh 10µM!, ALOX12 inh inconclusive
COC(=O)NC(NC(=S)Nc1ccc([N+](=O)[O-])cc1)C(Cl)(Cl)Cl (configuration not stated)	ALOX12 inh inconclusive, GLP-1R inv ag 11µM
Fc1ccc(CNc2ncnc3c2c(-c2ccccc2)cn3-c2ccccc2)cc1	GLP-1R inv ag inconclusive (no result: GLP-1R agonist)
CC1CCCCN1S(=O)(=O)c1ccc2nc(N3CCCCCC3)ccc2c1 (configuration not stated)	ALOX12 inh 13µM (no result: GLS inh, GLP-1R agonist, GLP-1R inv ag, PTHR1 ag, GRP78 ERSR act)
CCCCN(CCCC)S(=O)(=O)c1ccc(NC(=O)c2ccc([N+](=O)[O-])cc2Cl)cc1	GLP-1R inv ag 4µM
O=C1CCC(/C=C/c2ccccc2)=NN1Cc1ccc(Cl)c(Cl)c1	ALOX12 inh inconclusive
CCCOC(=O)C1=C(C)NC2=C(C(=O)CCC2)C1c1cccc(O)c1 (configuration not stated)	none (no result: GLS inh, GLP-1R agonist, GLP-1R inv ag, PTHR1 ag, GRP78 ERSR act)
COC(=O)c1ccc(NC(=S)NC2CCCCC2)cc1	GLP-1R inv ag inconclusive
COc1ccc(OC)c(-c2cc3ccc(OC)cc3oc2=O)c1	none (no result: GLS inh, GLP-1R agonist, GLP-1R inv ag, PTHR1 ag, GRP78 ERSR act)
COc1ccc(C(=O)c2sc(NC(C)C)nc2N)cc1OC	none
COC(=O)c1[nH]c2ccc(F)cc2c1NC(=O)CCN1CCCC(C)(C)C1	none (no result: GLS inh, GLP-1R agonist, GLP-1R inv ag, PTHR1 ag, GRP78 ERSR act)
COc1ccc(C2=NN(c3ccc(C=O)cc3)C(c3ccccc3)C2)cc1 (configuration not stated)	GLP-1R inv ag 10µM (no result: ALOX12 inh)
C=CCOC(=O)C(NC(=O)c1ccccc1)=C(C)C	none (no result: GLS inh, GLP-1R agonist, GLP-1R inv ag, PTHR1 ag, GRP78 ERSR act)
Cc1sc2ncnc(N3CCC(C(=O)Nc4cc(Cl)ccc4Cl)CC3)c2c1C	GLP-1R inv ag 10µM
S=C(Nc1ccc(Cl)cc1)NC1CCCCC1	GLP-1R inv ag 10µM
CN(CC(=O)N1CCCC1)c1nc(-c2ccsc2)nc2ccccc12	none (no result: GLS inh, GLP-1R agonist, GLP-1R inv ag, PTHR1 ag, GRP78 ERSR act)
Cc1cc(/C=C2\SC(=S)N(Cc3ccco3)C2=O)c(C)n1-c1ccccc1	GLP-1R inv ag 2.2µM
COc1ccccc1N1CCN(C(=O)c2sc3ncnc(N4CCN(c5ccccn5)CC4)c3c2C)CC1	GLP-1R inv ag inconclusive (no result: ALOX12 inh)
Cc1ccc(S(=O)(=O)c2nc(-c3ccco3)oc2SC(C)C)cc1	ALOX12 inh 32µM!, GLP-1R agonist inconclusive, GLP-1R inv ag inconclusive
COc1cccc(/C=C2\SC(=S)N(CCCC(=O)N3CCCC3)C2=O)c1	GLP-1R inv ag 5µM
COc1ccc(-c2cc(C)no2)cc1S(=O)(=O)N1CCCN(Cc2ccccc2Cl)C1	GLP-1R inv ag 8.91µM
CC(C)NS(=O)(=O)c1ccc(Cl)c(C(=O)NCc2ccc(-c3nc4ccccc4s3)o2)c1	ALOX12 inh 16µM (no result: GLS inh, GLP-1R agonist, GLP-1R inv ag, PTHR1 ag, GRP78 ERSR act)
CCSc1oc(-c2ccco2)nc1S(=O)(=O)c1ccc(C)cc1	ALOX12 inh inconclusive
Cc1nc2[nH]c(=S)[nH]c2cc1Br	GLS inh inconclusive, ALOX12 inh 13µM
CCCNc1ncnc2c1c(-c1ccccc1)cn2-c1ccccc1	ALOX12 inh inconclusive, GLP-1R inv ag 10µM (no result: GLP-1R agonist)
O=C(NNc1ccc([N+](=O)[O-])cc1)c1ccccc1Cl	GLP-1R inv ag 1.8µM
COc1ccc2nc(NC(=O)c3nn(C(C)C)c(=O)c4ccccc34)sc2c1	none (no result: GLS inh, GLP-1R agonist, GLP-1R inv ag, PTHR1 ag, GRP78 ERSR act)
CN(C)Cc1ccccc1C(O)(c1ccccc1)c1ccccc1	GLP-1R inv ag inconclusive
Cc1ccc2c(c1)NC(=O)C2(O)C(F)(F)F (configuration not stated)	none (no result: GLS inh, GLP-1R agonist, GLP-1R inv ag, PTHR1 ag, GRP78 ERSR act)
Cc1cccc(C(=O)N(CCc2ccccc2)Cc2ccccc2)c1[N+](=O)[O-]	GLP-1R inv ag 3.2µM
CCOC(=O)C1CCN(S(=O)(=O)c2cc(-c3cc(C)no3)ccc2OC)CC1	none (no result: GLP-1R agonist)
COc1cccc(-c2cccc(COc3cnc4c(ccn4CC(=O)O)c3)c2)c1F	ALOX12 inh 50µM (no result: GLS inh, GLP-1R agonist, GLP-1R inv ag, PTHR1 ag, GRP78 ERSR act)
